Measurements from the supplement of paper PMC11732987, “Enantioselective OTUD7B fragment discovery through chemoproteomics screening and high-throughput optimisation” (Communications Chemistry, 2025).

Assays:
Assay in all cases: log2 ratio of Biotin-Ahx-Ub-VS probe labelling (fragment/DMSO); higher = less target engagement (more negative = stronger competition), active = hit call of the paper (q ≤ 0.05, log2 ratio ≤ -1)
Conditions in all cases: compound concentration: 200 uM; treatment time: 3 h
[1] = target: T1, USP19 (UniProt O94966)
T1 sequence (whole entry): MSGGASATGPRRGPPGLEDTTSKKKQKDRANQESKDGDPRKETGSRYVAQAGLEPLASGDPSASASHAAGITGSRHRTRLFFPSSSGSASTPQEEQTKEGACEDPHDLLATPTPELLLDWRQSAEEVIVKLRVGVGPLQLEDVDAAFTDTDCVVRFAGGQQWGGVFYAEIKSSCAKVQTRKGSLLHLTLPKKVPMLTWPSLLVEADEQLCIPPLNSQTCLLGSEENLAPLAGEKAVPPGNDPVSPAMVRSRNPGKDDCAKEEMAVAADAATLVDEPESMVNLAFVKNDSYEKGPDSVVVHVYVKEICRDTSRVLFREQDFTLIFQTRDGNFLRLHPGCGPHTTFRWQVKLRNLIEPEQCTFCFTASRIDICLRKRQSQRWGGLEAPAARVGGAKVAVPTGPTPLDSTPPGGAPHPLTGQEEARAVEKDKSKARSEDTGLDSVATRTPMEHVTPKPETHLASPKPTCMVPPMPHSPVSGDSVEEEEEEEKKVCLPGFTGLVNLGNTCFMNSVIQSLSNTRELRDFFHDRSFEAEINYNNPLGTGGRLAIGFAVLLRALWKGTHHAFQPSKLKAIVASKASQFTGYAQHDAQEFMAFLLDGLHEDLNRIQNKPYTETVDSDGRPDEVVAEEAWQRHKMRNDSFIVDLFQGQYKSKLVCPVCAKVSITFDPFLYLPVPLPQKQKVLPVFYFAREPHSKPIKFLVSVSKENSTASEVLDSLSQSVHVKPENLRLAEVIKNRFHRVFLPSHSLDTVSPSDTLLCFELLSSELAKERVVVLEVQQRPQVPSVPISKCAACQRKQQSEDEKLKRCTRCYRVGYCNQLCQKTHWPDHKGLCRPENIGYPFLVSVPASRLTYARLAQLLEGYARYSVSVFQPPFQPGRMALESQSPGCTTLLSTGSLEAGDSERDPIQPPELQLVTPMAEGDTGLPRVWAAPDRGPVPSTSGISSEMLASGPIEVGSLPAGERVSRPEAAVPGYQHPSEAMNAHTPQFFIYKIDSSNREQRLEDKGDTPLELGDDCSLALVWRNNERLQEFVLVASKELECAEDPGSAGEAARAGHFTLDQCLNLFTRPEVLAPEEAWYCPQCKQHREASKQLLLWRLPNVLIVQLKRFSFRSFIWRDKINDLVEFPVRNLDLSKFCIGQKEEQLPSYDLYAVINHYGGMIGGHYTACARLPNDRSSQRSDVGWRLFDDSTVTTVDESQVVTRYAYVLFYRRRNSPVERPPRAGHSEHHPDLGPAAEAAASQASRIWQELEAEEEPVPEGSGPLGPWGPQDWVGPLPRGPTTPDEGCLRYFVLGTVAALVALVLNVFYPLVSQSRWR
Summary of the method: (§1)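 Global-median-normalised Spectronaut label-free quantities were compared by unpaired t-test, and values are average log2 ratios of fragment over vehicle. Only proteins with ≥2 unique peptides were used. HEK293T lysate (495 µg per sample) was treated in triplicate with fragment at 200 µM or vehicle for 3 h and then with Biotin-Ahx-Ub-VS at 0.5 µM final for 1 h. Labelled DUBs were then NeutrAvidin-enriched, digested with LysC and trypsin, and run by diaPASEF LC-MS/MS.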

[2] = target: USP24 (UniProt Q9UPU5)
Summary of the method: as §1

[3] = target: T2, USP25 (UniProt Q9UHP3)
T2 sequence (whole entry): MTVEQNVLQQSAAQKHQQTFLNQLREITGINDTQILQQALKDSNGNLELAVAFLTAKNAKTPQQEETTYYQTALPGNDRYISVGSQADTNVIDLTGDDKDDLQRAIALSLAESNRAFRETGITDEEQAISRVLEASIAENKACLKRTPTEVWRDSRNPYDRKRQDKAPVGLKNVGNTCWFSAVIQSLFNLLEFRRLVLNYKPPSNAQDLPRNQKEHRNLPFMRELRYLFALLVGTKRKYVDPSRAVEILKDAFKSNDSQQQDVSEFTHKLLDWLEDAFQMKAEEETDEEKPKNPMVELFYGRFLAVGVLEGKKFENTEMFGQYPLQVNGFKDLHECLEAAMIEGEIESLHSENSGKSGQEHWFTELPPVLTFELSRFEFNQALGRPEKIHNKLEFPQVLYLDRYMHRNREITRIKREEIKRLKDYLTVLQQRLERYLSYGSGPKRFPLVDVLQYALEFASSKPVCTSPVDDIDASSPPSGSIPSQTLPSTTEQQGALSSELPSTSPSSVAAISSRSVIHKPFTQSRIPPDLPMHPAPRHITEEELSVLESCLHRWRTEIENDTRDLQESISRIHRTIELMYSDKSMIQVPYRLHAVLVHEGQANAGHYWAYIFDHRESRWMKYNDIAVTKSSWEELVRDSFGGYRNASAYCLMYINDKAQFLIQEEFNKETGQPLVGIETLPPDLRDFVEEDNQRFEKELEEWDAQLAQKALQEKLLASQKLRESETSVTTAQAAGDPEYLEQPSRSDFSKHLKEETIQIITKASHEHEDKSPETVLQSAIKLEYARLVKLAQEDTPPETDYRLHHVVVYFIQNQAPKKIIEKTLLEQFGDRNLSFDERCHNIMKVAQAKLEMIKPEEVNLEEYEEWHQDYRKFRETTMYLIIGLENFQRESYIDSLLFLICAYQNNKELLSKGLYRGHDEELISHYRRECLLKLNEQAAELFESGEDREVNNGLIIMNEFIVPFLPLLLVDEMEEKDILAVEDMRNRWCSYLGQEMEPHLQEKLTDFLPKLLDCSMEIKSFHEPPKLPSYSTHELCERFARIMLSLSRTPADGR
Summary of the method: as §1

[4] = target: T3, USP28 (UniProt Q96RU2)
T3 sequence (whole entry): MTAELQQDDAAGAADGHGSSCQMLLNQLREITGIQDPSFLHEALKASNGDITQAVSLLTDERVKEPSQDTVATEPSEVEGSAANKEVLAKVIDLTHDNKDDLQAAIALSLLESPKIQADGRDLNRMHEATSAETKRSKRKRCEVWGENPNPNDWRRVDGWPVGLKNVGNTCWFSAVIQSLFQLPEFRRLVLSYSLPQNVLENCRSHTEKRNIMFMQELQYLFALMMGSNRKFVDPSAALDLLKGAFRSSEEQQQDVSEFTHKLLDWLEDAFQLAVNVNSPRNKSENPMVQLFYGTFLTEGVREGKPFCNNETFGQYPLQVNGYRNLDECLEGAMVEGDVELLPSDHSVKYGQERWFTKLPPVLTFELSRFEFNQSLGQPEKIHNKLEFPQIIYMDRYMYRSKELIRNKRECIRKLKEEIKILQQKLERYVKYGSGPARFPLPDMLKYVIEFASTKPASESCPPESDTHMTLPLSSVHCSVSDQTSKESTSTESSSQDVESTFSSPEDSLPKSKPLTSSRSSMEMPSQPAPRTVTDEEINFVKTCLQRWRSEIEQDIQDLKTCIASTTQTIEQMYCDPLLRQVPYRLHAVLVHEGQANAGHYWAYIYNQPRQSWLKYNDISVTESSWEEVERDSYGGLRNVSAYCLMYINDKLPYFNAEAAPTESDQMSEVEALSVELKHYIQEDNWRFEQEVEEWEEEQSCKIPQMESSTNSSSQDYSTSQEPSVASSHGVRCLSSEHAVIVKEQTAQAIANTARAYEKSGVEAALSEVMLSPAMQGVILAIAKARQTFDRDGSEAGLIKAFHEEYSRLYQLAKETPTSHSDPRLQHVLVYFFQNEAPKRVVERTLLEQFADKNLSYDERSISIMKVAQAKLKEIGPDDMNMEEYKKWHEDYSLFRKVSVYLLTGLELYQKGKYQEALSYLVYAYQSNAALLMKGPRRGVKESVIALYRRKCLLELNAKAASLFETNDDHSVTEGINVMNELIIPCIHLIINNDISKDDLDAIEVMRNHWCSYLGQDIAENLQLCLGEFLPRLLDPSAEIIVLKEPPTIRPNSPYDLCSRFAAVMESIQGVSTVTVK
Summary of the method: as §1

Measured: log2 ratio of Biotin-Ahx-Ub-VS probe labelling

Sequence of USP24 (Q9UPU5 whole entry): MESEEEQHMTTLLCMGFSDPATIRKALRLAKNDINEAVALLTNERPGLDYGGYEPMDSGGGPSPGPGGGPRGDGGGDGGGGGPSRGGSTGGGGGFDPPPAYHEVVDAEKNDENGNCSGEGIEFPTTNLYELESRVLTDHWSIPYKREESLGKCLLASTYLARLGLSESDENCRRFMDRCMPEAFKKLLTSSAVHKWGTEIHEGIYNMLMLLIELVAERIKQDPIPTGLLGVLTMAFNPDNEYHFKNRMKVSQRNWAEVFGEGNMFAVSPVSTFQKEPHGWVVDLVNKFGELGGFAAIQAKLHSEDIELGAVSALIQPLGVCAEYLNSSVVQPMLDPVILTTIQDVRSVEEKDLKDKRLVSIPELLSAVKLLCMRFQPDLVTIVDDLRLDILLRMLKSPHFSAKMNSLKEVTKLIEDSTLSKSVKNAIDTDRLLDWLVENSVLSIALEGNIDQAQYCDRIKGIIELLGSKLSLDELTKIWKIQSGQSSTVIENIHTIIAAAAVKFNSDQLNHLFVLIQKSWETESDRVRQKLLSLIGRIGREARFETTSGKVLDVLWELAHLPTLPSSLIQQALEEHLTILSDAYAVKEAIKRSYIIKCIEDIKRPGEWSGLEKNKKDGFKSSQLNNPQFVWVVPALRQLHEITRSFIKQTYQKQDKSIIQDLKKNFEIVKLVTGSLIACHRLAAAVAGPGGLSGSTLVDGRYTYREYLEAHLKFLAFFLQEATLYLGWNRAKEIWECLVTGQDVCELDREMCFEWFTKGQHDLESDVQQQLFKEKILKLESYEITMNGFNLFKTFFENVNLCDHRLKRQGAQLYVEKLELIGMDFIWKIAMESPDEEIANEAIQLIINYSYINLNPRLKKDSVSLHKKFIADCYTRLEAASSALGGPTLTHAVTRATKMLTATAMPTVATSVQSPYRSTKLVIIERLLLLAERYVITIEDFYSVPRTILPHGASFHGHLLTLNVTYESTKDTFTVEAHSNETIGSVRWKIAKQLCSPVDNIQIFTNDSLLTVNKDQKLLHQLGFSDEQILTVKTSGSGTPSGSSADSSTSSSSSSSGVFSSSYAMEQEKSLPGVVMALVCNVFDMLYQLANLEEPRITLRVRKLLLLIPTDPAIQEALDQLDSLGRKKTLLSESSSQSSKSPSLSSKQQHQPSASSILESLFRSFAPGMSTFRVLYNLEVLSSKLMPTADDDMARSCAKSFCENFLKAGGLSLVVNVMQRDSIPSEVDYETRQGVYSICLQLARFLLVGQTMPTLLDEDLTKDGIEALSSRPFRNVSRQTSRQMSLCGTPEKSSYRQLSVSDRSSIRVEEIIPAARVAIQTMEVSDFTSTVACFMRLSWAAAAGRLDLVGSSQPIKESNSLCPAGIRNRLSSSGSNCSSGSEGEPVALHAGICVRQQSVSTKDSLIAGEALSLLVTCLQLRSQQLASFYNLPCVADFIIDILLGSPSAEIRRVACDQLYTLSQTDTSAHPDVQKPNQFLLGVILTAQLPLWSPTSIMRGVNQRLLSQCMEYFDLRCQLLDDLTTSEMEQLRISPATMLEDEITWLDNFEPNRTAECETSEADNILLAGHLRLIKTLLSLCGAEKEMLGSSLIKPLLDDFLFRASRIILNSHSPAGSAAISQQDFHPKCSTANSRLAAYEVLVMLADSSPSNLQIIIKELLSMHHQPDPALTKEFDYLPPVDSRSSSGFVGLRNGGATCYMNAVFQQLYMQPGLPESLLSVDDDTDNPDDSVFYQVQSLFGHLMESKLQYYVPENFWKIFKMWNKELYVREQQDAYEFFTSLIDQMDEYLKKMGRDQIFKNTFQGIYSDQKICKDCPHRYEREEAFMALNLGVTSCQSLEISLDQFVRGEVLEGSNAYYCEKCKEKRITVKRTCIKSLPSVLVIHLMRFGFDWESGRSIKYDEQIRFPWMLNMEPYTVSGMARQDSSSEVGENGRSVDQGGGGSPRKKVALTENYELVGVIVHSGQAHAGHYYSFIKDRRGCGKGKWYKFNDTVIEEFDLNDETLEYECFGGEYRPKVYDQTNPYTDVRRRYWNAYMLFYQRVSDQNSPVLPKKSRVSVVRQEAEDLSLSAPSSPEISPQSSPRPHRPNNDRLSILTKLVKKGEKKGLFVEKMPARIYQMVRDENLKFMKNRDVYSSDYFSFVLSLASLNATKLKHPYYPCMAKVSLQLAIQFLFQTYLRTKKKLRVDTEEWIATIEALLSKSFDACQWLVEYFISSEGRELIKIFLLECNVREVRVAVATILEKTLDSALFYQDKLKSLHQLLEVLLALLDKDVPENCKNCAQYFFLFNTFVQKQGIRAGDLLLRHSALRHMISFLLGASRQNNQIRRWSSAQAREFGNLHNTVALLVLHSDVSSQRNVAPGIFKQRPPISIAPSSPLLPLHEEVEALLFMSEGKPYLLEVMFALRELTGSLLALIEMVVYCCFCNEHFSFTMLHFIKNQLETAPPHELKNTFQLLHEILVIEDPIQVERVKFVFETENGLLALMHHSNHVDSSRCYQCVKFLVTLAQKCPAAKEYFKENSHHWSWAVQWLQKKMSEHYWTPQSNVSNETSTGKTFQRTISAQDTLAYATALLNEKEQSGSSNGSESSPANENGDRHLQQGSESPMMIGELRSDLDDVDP

Cc1cc(CC(C)NC(=O)CCl)n[nH]1 (centres undefined)
inactive: [1] -0.257 | [2] -0.17 | [3] -0.198 | [4] -0.332
